Test results taken from PubChem BioAssay AID1813 (Broad Institute, 2009).
Hit rate of the full screen: of about 300,000 compounds, about 2,500 (0.83%) were called active. The sample holds actives, similar compounds and a random draw of the others, so the mix is not that of the screen. Values without a mark were called inactive. Rule as the data show it: active = inhibition above about 60%; inconclusive = no clear call, values can overlap the other calls; inactive = below that.

Experiment: MLPCN primary screen, SNCA 5' untranslated region (AID 1813);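 also: H4 neuroglioblastoma cells stably carrying SNCA 5'UTR luciferase fusion; 0% = DMSO wells and 100% = positive control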
Details: alpha-synuclein 5'UTR reporter, inhibitor activity; hits give high values; tested at 7.5 µM

Structure (SMILES) | inhibition
Cc1ccc(Cn2c(C)c3cnn(CC(=O)N4CCC5(CC4)OCCO5)c(=O)c3c2C)cc1 | 12%
CCCCCCCCCCCCn1ccc(=N)cc1 | 104% (active)
CC(C)n1c(=O)c(C=Nc2ccc(Br)cc2)c(O)n(Cc2ccco2)c1=O | -1.22%
Cc1ccc(P(=S)(c2ccc(C)o2)N2CCOCC2)o1 | -9.28%
c1cc2c(cc1[C@H]1OC[C@H]3[C@@H]1CO[C@@H]3c1ccc3c(c1)OCO3)OCO2 | 72.8% (active)
CSc1nc2ccc(C)cc2c(=O)n1-c1cccnc1 | -1.34%
O=C(OCCN1CCOCC1)C1(c2ccccc2)CCCC1 | 1.68%
Cc1c(Oc2cc(NN3CCCCC3)c([N+](=O)[O-])cc2[N+](=O)[O-])cccc1[N+](=O)[O-] | 15.3%
COc1ccc2c(c1O)-c1cccc3c1[C@@H](C2)N(C)CC3 | -3.62%
O=C1/C(=C\c2ccc3c(c2)OCO3)N2CCC1CC2 | 17.4%
CCN(N=Nc1nonc1OC)c1nonc1OC | -2.32%
CN(C)c1ccc(/C=C2\CC3C4CC=C5CC(O)CCC5(C)C4CCC3(C)C2=O)cc1 (stereo not given) | 8.56%
Cc1nc2ccc(N3CCN(C)CC3)cc2nc1C | -72%
CNP1(NC)=Nc2nn(-c3ccccc3)c(N)c2C(c2ccccc2)=N1 | 9.19%
c1cc2c(cc1CCNC1CCCCCC1)OCO2 | 2.86%
CCOc1ccc(-c2cc(C)[n+](CCN(CC)CC)c(-c3ccc(OCC)cc3)c2)cc1 | 95.2% (active)
Cc1cccc2c(CCN)c[nH]c12 | 10.6%
COc1cccc(-c2nc3ccc(N4CCN(C)CC4)cc3[nH]2)c1 | 68.9% (active)
Cc1cccc(NC(=O)N2CC3CC(C2)c2cccc(=O)n2C3)c1 (stereo not given) | 13.7%
CN1CCN(c2cc(N3CCNCC3)ccc2[N+](=O)[O-])CC1 | 9.3%
